High-throughput results deposited in PubChem BioAssay by National Center for Advancing Translational Sciences (NCATS).
Luciferase inh: inhibitors of firefly luciferase; AID 411; Potency, µM (top dose mostly 57.1 µM), usual class: inhibitors; purified firefly luciferase, luminescence, 8 min; P08659; 72,000 compounds, 2.2% hits; further: nearly all actives have a fitted effect of over 40% in size
Target sequence (P08659 whole entry, looked up): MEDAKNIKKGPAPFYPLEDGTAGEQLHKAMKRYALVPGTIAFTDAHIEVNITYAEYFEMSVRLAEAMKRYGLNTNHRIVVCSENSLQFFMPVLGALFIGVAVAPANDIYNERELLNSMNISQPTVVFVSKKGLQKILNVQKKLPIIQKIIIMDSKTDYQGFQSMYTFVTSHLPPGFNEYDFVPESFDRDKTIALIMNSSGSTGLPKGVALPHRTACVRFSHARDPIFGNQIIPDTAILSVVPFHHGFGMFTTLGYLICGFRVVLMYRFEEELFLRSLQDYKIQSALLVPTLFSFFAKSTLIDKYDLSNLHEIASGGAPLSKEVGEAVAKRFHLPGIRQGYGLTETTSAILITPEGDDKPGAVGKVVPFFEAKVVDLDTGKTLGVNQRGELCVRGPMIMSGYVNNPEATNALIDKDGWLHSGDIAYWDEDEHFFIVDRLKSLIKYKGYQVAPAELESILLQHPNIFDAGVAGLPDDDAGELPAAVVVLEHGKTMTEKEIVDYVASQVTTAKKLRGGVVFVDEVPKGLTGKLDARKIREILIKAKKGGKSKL
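Luminescence read-out after 8 min at room temperature; enzyme reaction used luciferin plus 10 uM ATP (linear range) in imidazole buffer pH 7.2 with KCl, MgCl2, Tween 20 and BSA. Each sample was run as a titration.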
HSD17B inhib: blocks hydroxysteroid 17-beta dehydrogenase activity; AID 893; Potency, µM (series often up to 57.1 µM), usual class: inhibitors; Q99714; 75,000 compounds, 7.6% hits; recombinant HSD17B10, NADH fluorescence kinetic;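 further: the protocol describes HADH2 (HSD17B10) and not the HSD17B4 of the title; nearly all actives have a fitted effect of over 70% in size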
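Activity followed as NADH fluorescence increase (ex 360, em 450 nm) every 30 seconds for 4 min, using final 90 uM beta-hydroxybutyryl CoA and 1 mM NAD+. Recombinant His-tagged enzyme, 20 nM, pH 9.0 Tris buffer, 15 min compound preincubation.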
ERK AVP inh: blocks ERK signaling stimulated by vasopressin; HEK293-V1b, vasopressin-stimulated pERK AlphaScreen; Potency, µM (titrated, usually from 57.5 µM), most hits filed as inhibitors; 72,000 compounds, 0.99% hits; AID 995; further: nearly all actives have a fitted effect of over 55% in size
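Phosphorylated ERK1/2 detected via AlphaScreen bead proximity in lysates of V1b-expressing HEK293 cells given 25 nM vasopressin for 5 min after 30 min compound exposure (37 °C). AC50 from Hill equation; basal DMSO 0%, vasopressin 100%.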
HADH2 inhib: HADH2 (human) dehydrogenase inhibition; 73,000 compounds, 3.4% hits; Potency, µM (series often up to 57.1 µM), usual class: inhibitors; AID 886; recombinant HADH2, NADH fluorescence, beta-hydroxybutyryl-CoA; Q99714; further: nearly all actives have a fitted effect of over 60% in size
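Buffer 100 mM Tris-HCl pH 9.0/0.01% Tween-20; HADH2 20 nM; NAD+ 1 mM; beta-hydroxybutyryl-CoA 90 uM (all final). 15 min cpd preincubation, RT.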
PK Bst: pyruvate kinase (B. stearothermophilus) modulation; purified pyruvate kinase, luminescence ATP production; ribose 5-phosphate activator present at AC10; Potency, µM; 51,000 compounds, 1.2% hits; in the data active means potency below about 11 µM; inconclusive means mostly about 12 µM to 25 µM;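 the screen sought inhibitors and activators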
ALOX15 inhib: 15-hLO (ALOX15) enzyme inhibition; Potency, µM (doses to about 57.1 µM), actives largely listed as inhibitors; AID 887; 74,000 compounds, 1.4% hits; purified 15hLO-1, xylenol orange hydroperoxide absorbance; P16050; further: nearly all actives have a fitted effect of over 55% in size
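Purified human 15hLO-1 (40 nM final) in 25 mM Hepes pH 7.5, 0.01% Triton X-100 was preincubated with compound 15 min at room temperature, then reacted 6 min with 50 uM arachidonic acid; hydroperoxide detected by Fe-XO, 573/405 nm absorbance ratio.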
A number is an active result; i = inactive; ? = inconclusive; nt = no result shown; [ ] = remark or other dose. Shown are actives, neighbours in structure and some others; about 11% of the full set was active somewhere. Unless noted, the call rests on the fitted dose curve; in most records, active means well fitted curve in the direction sought with a large enough effect; inconclusive means small, poorly fitted or top-dose-only effect, or another doubt; inactive means no such curve, though single readings can be large; an effect the other way counts as inactive or inconclusive.

SMILES | Luciferase inh | HSD17B inhib | ERK AVP inh | HADH2 inhib | PK Bst | ALOX15 inhib
COC(=O)C1C(C)OC(=O)NC1c1ccccc1 (configuration not stated) | nt | i[11.4 µM] | i[11.5 µM] | i[11.4 µM] | nt | i[11.4 µM]
O=C(O)Cn1c(=O)oc2cc(S(=O)(=O)NC3CCCCC3)ccc21 | i | i | nt | i | nt | i
COCCn1c(=O)c(C)nc2cnc(Oc3cccc(Cl)c3)nc21 | i[11.4 µM] | ? | i | i | nt | i
O=C(OCC(=O)c1cccs1)c1ccccc1 | 13µM | i | i | i | nt | i
CCOC(=O)c1c(O)[nH]c(=O)c(CC)c1C | i[11.4 µM] | i[11.4 µM] | i[11.5 µM] | i[11.4 µM] | nt | i[11.4 µM]
CC(C=O)Cc1ccc(C(C)(C)C)cc1 (configuration not stated) | nt | i | i | i | nt | i
c1ccc2c(NCCN3CCOCC3)nc(-c3ccc4c(c3)OCO4)nc2c1 | i[2.29 µM] | i | ? | i | nt | i
Cc1ccc(S(=O)(=O)c2cc3c(=O)n4cccc(C)c4nc3n(Cc3ccco3)c2=N)cc1C | i | 32µM | i | i | i | ?
c1cncc(-c2noc(-c3ccco3)n2)c1 | i | i | i | i | nt | i
Cc1nc2cnc(OCc3ccccc3)nc2n(C)c1=O | i[11.4 µM] | i | i | i | nt | i
O=S(=O)(c1ccccc1)N1CCC2(CC1)CN(c1ncccn1)C2 | i[11.4 µM] | ? | i | i | nt | i
O=C(Nc1ccc2c(c1)OCCO2)c1ccc(Br)o1 | 5µM | nt | nt | nt | ? | nt
CNC(=O)Cn1ncc2c(C)n(Cc3ccc(C)cc3)c(C)c2c1=O | nt | i | nt | i | nt | i
CC(C)Oc1ccc2c(=O)c(-c3ccccc3)coc2c1 | 5.01µM | nt | nt | nt | i | nt
CCN(CC)C(=O)Oc1ccc2c(=O)c(-c3ccc(OC)cc3)coc2c1 | i | i | ? | i | i | i
Cc1nc(NCc2ccccc2)c2nc(-c3ccccc3)n(CCCN3CCCCC3C)c2n1 (configuration not stated) | nt | 20µM | i | ? | nt | i
N#CCCn1c(-c2nonc2NC(=O)c2ccccc2Cl)nc2ccccc21 | i | i | i | ? | i | i
O=C(Nc1ccccc1C(=O)NCc1ccco1)c1ccco1 | i | i | i | i | i | i
CC1=C(C(=O)N2CCCCC2)C(c2cccs2)C2=C(CCCC2=O)N1 (configuration not stated) | i | 31.6µM | i | ? | nt | i
Cc1ccc(-c2csc3ncnc(OCC(=O)NC(=O)NCc4ccco4)c23)cc1 | i | 25µM | i | i | nt | ?
CCOC(=O)c1c(NC(=O)c2ccco2)sc2c1CCCCC2 | i | 32µM | i | ? | nt | ?
Fc1ccc([C@H]2CCNC[C@H]2COc2ccc3c(c2)OCO3)cc1 | 5.01µM | ? | i | i | nt | i
O=C(Nc1ccc(-c2noc(CCc3ccccc3)n2)cc1)c1ccco1 | 10µM | ? | i | i | ? | i
CCCCCCc1c(C[C@H](N)C(=O)O)o[nH]c1=O | i | i | i | i | nt | i
CCO | nt | i | i | i | nt | i
SMILES | Luciferase inh | HSD17B inhib | ERK AVP inh | HADH2 inhib | PK Bst | ALOX15 inhib
N#C/C(=C\C1CC=CCC1)c1nc2ccccc2[nH]1 (configuration not stated) | i | 25µM | i | i | i | i
O=C(Cn1ncn2c(cc3ccccc32)c1=O)NCCC1=CCCCC1 | i | 31.6µM | i | i | i | 15.8µM
CC(C)(C)n1nnnc1C(c1cc2cc3c(cc2[nH]c1=O)OCO3)N1CCN(c2ccccc2)CC1 (configuration not stated) | i | 25.1µM | i | ? | i | i
Clc1ccc(-c2nnc(-c3cccc4ccccc34)o2)cc1Cl | i[11.4 µM] | 3.2µM | i[11.5 µM] | i[11.4 µM] | nt | i[11.4 µM]
O=C(O)CCCCCC[C@@H]1C(=O)NC(=O)N1CC[C@@H](O)C1CCCCC1 | i | nt | nt | ? | nt | nt
CC(C)CO/N=C1/C[C@@H](O)[C@@H](O)[C@@H]2[C@@H]3C(=O)N([C@@H](C)c4ccccc4)C(=O)[C@H]3CC[C@@H]12 | i[11.4 µM] | i[11.4 µM] | i[11.5 µM] | i[11.4 µM] | nt | i[11.4 µM]
CC(=O)C=NCC(=O)O | i[11.4 µM] | i[11.4 µM] | i[11.5 µM] | i[11.4 µM] | nt | i[11.4 µM]
O=C(CSc1nnc(-c2ccccc2Cl)n1Cc1ccco1)Nc1ccc2c(c1)OCCO2 | i | i | i | i | i | i
